Measurements reported in paper PMC5540273 (PLoS ONE, 2017).

Key:
Settings in all cases: concentration: 1 μM, replicates: in singlicate; n = 1
TRKC = tested on: T1, TRKC
T1 construct: gene NTRK3

TRPM6 = tested on: TRPM6
TSSK1B = tested on: TSSK1B
TSSK3 = tested on: TSSK3
TTK = tested on: TTK
TXK = tested on: TXK
[1] = tested on: TYK2(JH1domain-catalytic)
[2] = tested on: TYK2(JH2domain-pseudokinase)
TYRO3 = tested on: TYRO3
ULK1 = tested on: ULK1
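Also: KINOMEscan kinase panel screen.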

| SMILES | %Inh (TRKC) [%] | %Inh (TRPM6) [%] | %Inh (TSSK1B) [%] | %Inh (TSSK3) [%] | %Inh (TTK) [%] | %Inh (TXK) [%] | %Inh [1] [%] | %Inh [2] [%] | %Inh (TYRO3) [%] | %Inh (ULK1) [%] |
| --- | --- | --- | --- | --- | --- | --- | --- | --- | --- | --- |
| Nc1nc(-c2ccccn2)c(-c2ccnc3ccccc23)s1 [GW548057] | 45 | 0 | 0 | 9 | 2 | 0 | 24 | 29 | 0 | 0 |
| FC(F)(F)c1ccc(-c2cc(-c3c[nH]nc3-c3ccccn3)ccn2)cc1 [GW599550] | 14 | 38 | 13 | 7 | 0 | 0 | 20 | 21 | 0 | 0 |
| FC(F)(F)c1cc(Nc2nccc(-c3c(-c4ccc(Cl)cc4)nn4ncccc34)n2)ccc1Cl [GW829351] | 0 | 0 | 0 | 0 | 0 | 0 | 6 | 0 | 0 | 0 |
| Clc1cc(Nc2ncnc3cc[nH]c23)ccc1OCc1ccccn1 | 0 | 0 | 44 | 0 | 19 | 11 | 8 | 28 | 0 | 9 |
| O=C(Nc1n[nH]c2nc(-c3ccco3)c(Br)cc12)c1ccc(CN2CCCC2)cc1.O=C(O)[C@H](O)[C@@H](O)C(=O)O [SB-742352] | 0 | 0 | 0 | 0 | 0 | 2 | 0 | 0 | 0 | 13 |
| Nc1nc(-c2ccc3c(N)n[nH]c3c2)cc(N2CCCCC2)n1 [GSK2228768] | 0 | 10 | 0 | 3 | 0 | 0 | 0 | 5 | 0 | 10 |
| Cc1ccc(C)c(NC(=O)NCCNc2ccnc(Nc3ccc(F)cc3)n2)c1 [GSK1379878] | 15 | 0 | 0 | 22 | 0 | 3 | 26 | 6 | 0 | 0 |
| CCn1c(-c2ccncc2)nc2cnccc21 [SB-735216] | 36 | 22 | 8 | 0 | 0 | 21 | 0 | 0 | 26 | 17 |
| CNc1nccc(-c2c(-c3ccc(F)cc3)ncn2C2CCN(C)CC2)n1 [SB-222903] | 0 | 0 | 0 | 0 | 23 | 0 | 0 | 0 | 0 | 0 |
| Cl.Cl.c1ccc(-c2cc3ccncc3cc2OC2CCNCC2)cc1 [GSK1122999] | 0 | 15 | 0 | 47 | 0 | 4 | 24 | 79 | 7 | 12 |
| Nc1nc(-c2ccc3c(N)n[nH]c3c2)cc(N2CCC[C@@H](C(=O)Nc3ccccc3)C2)n1.O=C(O)C(F)(F)F.O=C(O)C(F)(F)F [GSK2288359] | 0 | 34 | 0 | 24 | 0 | 8 | 18 | 1 | 0 | 9 |
| Cl.Cn1ccc(-c2cccc(Nc3ccnc4cc(-c5nccs5)ccc34)c2)n1 [GW525701] | 43 | 0 | 3 | 6 | 0 | 14 | 30 | 49 | 0 | 0 |
| Clc1ccc(-c2cc(-c3c[nH]nc3-c3ccccn3)ccn2)cc1 [GW681251] | 100 | 0 | 13 | 16 | 17 | 0 | 3 | 0 | 0 | 0 |
| COc1ccc(NC(=O)Nc2ccc(C)c(-c3ccc(C(=O)Nc4ccncc4)cc3)c2)cc1 [GSK1398475] | 0 | 0 | 10 | 0 | 0 | 0 | 0 | 5 | 0 | 0 |
| C[C@H]1CC[C@@H](C(=O)Nc2ccccc2)CN1c1cc(-c2ccc3c(N)n[nH]c3c2)nc(N)n1 [GSK2283293] | 11 | 8 | 9 | 12 | 20 | 0 | 0 | 27 | 0 | 0 |
| Cc1ccc(O)cc1Nc1cc(C(F)(F)F)nc2ccc(-c3ccncc3)cc12 [GW630823] | 0 | 0 | 0 | 0 | 3 | 10 | 0 | 0 | 36 | 0 |
| COC(=O)c1c(-c2ccccc2)c2cc(Cl)ccc2c(=O)n1Cc1ccc(S(C)(=O)=O)cc1 | 17 | 0 | 0 | 0 | 7 | 0 | 0 | 2 | 0 | 0 |

| SMILES | %Inh (TRKC) [%] | %Inh (TRPM6) [%] | %Inh (TSSK1B) [%] | %Inh (TSSK3) [%] | %Inh (TTK) [%] | %Inh (TXK) [%] | %Inh [1] [%] | %Inh [2] [%] | %Inh (TYRO3) [%] | %Inh (ULK1) [%] |
| --- | --- | --- | --- | --- | --- | --- | --- | --- | --- | --- |
| CNc1nccc(-c2c(-c3ccc(F)cc3)ncn2CCCN2CCOCC2)n1 [SB-222516] | 38 | 0 | 12 | 12 | 0 | 9 | 18 | 16 | 17 | 13 |
| O=C(NCCCN1CCCC1=O)c1cnc(NCc2cc(Cl)ccc2Cl)nc1NC1CCNCC1 | 15 | 0 | 0 | 0 | 0 | 0 | 0 | 0 | 14 | 0 |
| Fc1cccc(COc2ccc(Nc3ncnc4cc[nH]c34)cc2Cl)c1 | 0 | 0 | 0 | 0 | 4 | 0 | 19 | 28 | 19 | 24 |
| Cn1cc(-c2ccc3c(c2)CCN3C(=O)Cc2cccc(C(F)(F)F)c2)c2c(N)ncnc21 [GSK2606414] | 40 | 0 | 12 | 0 | 22 | 0 | 15 | 0 | 0 | 27 |
| Cc1cccc(-c2nc(Nc3ccc4[nH]nnc4c3)c3ccccc3n2)n1 [GW867587] | 0 | 0 | 0 | 0 | 0 | 0 | 0 | 42 | 0 | 0 |
| Cl.O=S(=O)(c1cccc(F)c1)c1ccc(Nc2ncnc3cc(Br)sc23)cc1Cl [GSK306886] | 0 | 28 | 0 | 10 | 17 | 15 | 4 | 0 | 0 | 0 |
| CC(C)(C)c1ccc(-n2cnc3c(N)ncnc32)cc1 [SKF-97263] | 0 | 34 | 16 | 13 | 15 | 16 | 6 | 41 | 0 | 24 |
| Cl.c1ccc(Cn2ccc3cc(Nc4ncnc5ccccc45)ccc32)cc1 [GW275568] | 0 | 32 | 0 | 13 | 9 | 14 | 0 | 0 | 0 | 1 |
| Cn1ccc2ncnc(Oc3ccc(NC(=O)Nc4cccnc4)c(Cl)c3)c21 | 0 | 0 | 0 | 2 | 1 | 0 | 0 | 0 | 0 | 0 |
| COc1cc2c(Nc3cccc(NC(=O)c4ccccc4)c3)ncnc2cc1OCCCN1CCOCC1 [GSK223810] | 0 | 0 | 5 | 17 | 29 | 0 | 0 | 0 | 0 | 17 |
| COc1cc2ncnc(Nc3ccc(OCc4ccccc4Br)c(Cl)c3)c2cc1OC.Cl [GI261590] | 33 | 19 | 14 | 12 | 0 | 12 | 34 | 47 | 15 | 0 |
| N#Cc1ccc(Oc2ccc(Nc3ncnc4cc[nH]c34)cc2Cl)cc1 | 21 | 0 | 0 | 0 | 16 | 2 | 12 | 11 | 0 | 14 |
| CSc1nn2c(=O)cc(N3CCOCC3)nc2n1Cc1cccc(Cl)c1Cl [GSK2347225] | 0 | 0 | 26 | 30 | 0 | 0 | 12 | 0 | 5 | 7 |
| Nc1nccc2scc(-c3ccc4c(c3)CCN4C(=O)Cc3cc(F)ccc3F)c12 [GSK2587663] | 40 | 5 | 5 | 15 | 2 | 5 | 18 | 11 | 0 | 6 |
| c1ccc(-c2ccc3c(-c4ccnc(Nc5ccc6c(c5)OCCO6)n4)cnn3n2)cc1 [GW818941] | 0 | 25 | 32 | 18 | 36 | 13 | 8 | 5 | 0 | 15 |
| COc1ccc(-c2oc3ncnc(N)c3c2-c2ccc(OC)cc2)cc1 [SB-589132] | 71 | 0 | 19 | 22 | 31 | 11 | 53 | 98.9 | 0 | 9 |
